The values that follow come from PubChem BioAssay (NCATS).

The source made the active and inactive calls. Calls come from the whole dose curve; as a rule, active = well fitted activation curve with a large enough effect; inconclusive = small, poorly fitted or top-dose-only effect; inactive = no such curve, though single readings can be large or run the other way.

Cytochrome P450 3A4 (Homo sapiens), sequence (P08684 whole entry, looked up): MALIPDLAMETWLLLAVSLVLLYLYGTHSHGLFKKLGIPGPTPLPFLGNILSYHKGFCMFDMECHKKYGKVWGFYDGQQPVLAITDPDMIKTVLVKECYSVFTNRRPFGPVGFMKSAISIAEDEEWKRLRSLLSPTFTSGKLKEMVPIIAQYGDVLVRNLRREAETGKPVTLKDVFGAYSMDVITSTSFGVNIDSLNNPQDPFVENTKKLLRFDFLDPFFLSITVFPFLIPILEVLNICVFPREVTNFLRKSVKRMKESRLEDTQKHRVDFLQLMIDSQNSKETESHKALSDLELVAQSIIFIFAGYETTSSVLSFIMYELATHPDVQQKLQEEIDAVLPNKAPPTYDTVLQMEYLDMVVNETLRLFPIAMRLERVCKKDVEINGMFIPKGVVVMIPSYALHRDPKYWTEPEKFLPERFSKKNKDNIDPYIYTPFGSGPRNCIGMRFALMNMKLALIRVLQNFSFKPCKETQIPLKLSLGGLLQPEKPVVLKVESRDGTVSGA

The assay concerns the target Cytochrome P450 3A4 (Homo sapiens) (UniProt P08684). Nature of the assay: qHTS Assay for Activators of Cytochrome P450 3A4 (AID 885). Note: nearly all actives have a fitted effect of over 65% in size. Particulars: recombinant CYP3A4, Luciferin-PPXE luminescence, 60 min; series mostly up to 57.1 µM; activity change, positive = activation: at the top concentration. The gist of the method:
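Human CYP3A4 (20 nM) with Luciferin-PPXE at 25 uM (its KM) in 200 mM KPO4; 10 min compound preincubation, then NADPH regeneration and 60 min reaction at RT. Luciferin read by luminescence; normalized to 57 uM ketoconazole full inhibition.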
Consider `Cc1ccc(S(=O)(=O)N[C@H]2COC(=O)[C@H](C)COC(=O)[C@H](C)NC(=O)C/C=C\[C@H]2C)cc1`, for which the activity change, positive = activation is -41.3% [at 11.4 µM] (inactive).
Take `O=C1[C@H]2O[C@@H]2[C@@H](O)[C@H]2[C@H]1CCn1c(=O)n(Cc3cc4c(cc3Cl)OCO4)c(=O)n12`: the activity change, positive = activation was -36.7% [at 11.4 µM] (inactive).
As for `C#CCCCO/N=C1/C[C@@H](O)[C@@H](O)[C@@H]2[C@@H]3C(=O)N(C[C@@H]4CCCO4)C(=O)[C@H]3CC[C@H]12`, the figure is -43.2% [at 11.4 µM] (inactive); as for `C#CCCCO/N=C1/C[C@@H](O)[C@@H](O)[C@@H]2[C@@H]3C(=O)N(CCC(=O)OCC)C(=O)[C@H]3CC[C@H]12`, -51% [at 11.4 µM] (inactive).
As for `COC(=O)c1ccc(C(NC(=O)OCc2ccccc2)/C(I)=C/[C@@H](C)C(=O)Nc2ccccc2)cc1` (stereo not given in full), the figure is -79.1% (inactive); as for `FC(F)(F)c1ccc(C2[C@H]3CN(Cc4ccc(-c5ccccc5)cc4)[C@H](c4ccccc4)C34CC2(c2cccnc2)C4)cc1` (stereo not given in full), -54.4% (inactive); as for `O=C1[C@H]2[C@H]3[C@H](O)[C@H](O)C/C(=N/OC[C@@H](O)COCc4ccco4)[C@H]3CC[C@@H]2C(=O)N1Cc1ccccc1`, -57.9% [at 11.4 µM] (inactive).
On to `CNC(=O)C1(C)C=CC2(CCCCC2)N1C(=O)OC` (stereo not given), for which the “activity change, positive = activation” value is -39.6% (inactive).
In the case of `N#Cc1ccc(C23CC4(C2)[C@H](CN(P(=O)(c2ccccc2)c2ccccc2)[C@@H]4c2ccccc2)C3c2ccc(Cl)nc2)cc1` (stereo not given in full), the “activity change, positive = activation” value is -56.6% (inactive).
As for `CCC1=C2CC[C@H]3C(=O)NC(=O)[C@H]3[C@H]2[C@@]2(Cc3ccccc3)C(=NCC(=O)OC)OC(=O)N2C1=O`, the “activity change, positive = activation” value was -56.7% (inactive).
